Assay results as given in PubChem BioAssay (Tox21).
“And” between values parts separate entries of the source, which are not always exact repeats. Equal values may be shown once. Records with an inconclusive call do not appear. A call without a number means that no potency is given here. A structure can be active in one record and inactive in another. The source made the active and inactive calls. Unless noted, calls follow the shape of the full dose curve.

Key:
[1] = Nuclear factor erythroid 2-related factor 2/antioxidant responsive element (Nrf2/ARE) small molecule agonists: qHTS cell viability counter screen in human keratinocytes (AID 1919968; active = well fitted curve in the direction sought with a large enough effect in the repeat runs; an effect the other way counts as inactive or inconclusive; also: nearly all actives have a fitted effect of over 55% in size; also: potency is read from the fitted curve at half-maximal effect)
Outline: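 Viability counter-screen: KeratinoSens reporter cells, DMSO-delivered compounds, 23 h at 37 C, CellTiter-Fluor fluorescence.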

[2] = Nuclear factor erythroid 2-related factor 2/antioxidant responsive element (Nrf2/ARE) small molecule agonists: luciferase reporter gene qHTS assay in human keratinocytes (AID 1919969); also: nearly all actives have a fitted effect of over 35% in size; also: potency is read from the fitted curve at half-maximal effect
[3] = target: Gonadotropin-releasing hormone receptor (Homo sapiens) (UniProt P30968); experiment: Human gonadotropin-releasing hormone receptor (GnRHR) small molecule agonists, calcium flux assay in GnRHR-HEK293 cells (AID 1920063); also: nearly all actives have a fitted effect of over 35% in size
Sequence of Gonadotropin-releasing hormone receptor (Homo sapiens) (P30968 whole entry, looked up): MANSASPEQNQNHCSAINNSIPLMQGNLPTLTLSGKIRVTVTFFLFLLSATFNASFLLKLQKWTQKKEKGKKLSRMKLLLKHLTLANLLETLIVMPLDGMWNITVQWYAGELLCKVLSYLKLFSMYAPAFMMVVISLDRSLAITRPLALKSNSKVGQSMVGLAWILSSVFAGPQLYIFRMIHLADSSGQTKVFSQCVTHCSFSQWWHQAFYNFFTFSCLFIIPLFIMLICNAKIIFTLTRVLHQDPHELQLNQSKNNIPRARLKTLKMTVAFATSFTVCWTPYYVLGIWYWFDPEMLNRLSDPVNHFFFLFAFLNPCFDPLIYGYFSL
Outline: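 Tox21-format agonist screen using human GnRHR-expressing HEK293 cells and a fluorescent calcium dye; kinetic 3-min fluorescence reading after compound addition, 15-point concentration series run in triplicate.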

[4] = target: KiSS-1 receptor (Homo sapiens) (UniProt Q969F8); experiment: Human kisspeptin (KISS1R) small molecule agonists, calcium flux assay in KISS1R-HEK293 cells (AID 1920064; active = well fitted curve in the direction sought with a large enough effect in the repeat runs; an effect the other way counts as inactive or inconclusive)
Sequence of KiSS-1 receptor (Homo sapiens) (Q969F8 whole entry, looked up): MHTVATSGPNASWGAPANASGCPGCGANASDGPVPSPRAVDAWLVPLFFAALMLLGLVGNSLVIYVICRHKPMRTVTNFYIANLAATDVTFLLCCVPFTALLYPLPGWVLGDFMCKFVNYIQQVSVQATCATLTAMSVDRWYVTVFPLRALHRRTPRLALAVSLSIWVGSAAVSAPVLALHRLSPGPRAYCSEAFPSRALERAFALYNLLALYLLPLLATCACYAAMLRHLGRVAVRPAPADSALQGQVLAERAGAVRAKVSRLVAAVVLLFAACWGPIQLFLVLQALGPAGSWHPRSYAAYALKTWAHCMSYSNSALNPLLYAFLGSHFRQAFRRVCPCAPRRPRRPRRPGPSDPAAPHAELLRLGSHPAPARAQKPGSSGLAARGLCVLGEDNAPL
Outline: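 Intracellular calcium mobilization in KISS1R-HEK293 cells was recorded by fluorescence (Ex/Em 480/540) for 3 min following compound addition to cells pre-loaded 1 h with calcium dye.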

[5] = G protein-coupled receptor (GPCR) small molecule agonists, calcium flux assay: HEK293 wild type cell line counter screen (AID 1920065)
Outline: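 In this agonist-mode screen, ATP is the positive control and DMSO the vehicle. Cells grow 18 h before a 1 h dye incubation at 37 C; signal is taken at Ex/Em 480/540 over 3 min.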

[6] = p53 small molecule agonists, cell-based qHTS assay with human liver microsomes (AID 1963577);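 also: p53 response element beta-lactamase reporter cells with liver microsomes plus NADPH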
Outline: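 In this qHTS, p53 response-element beta-lactamase cells receive test compound together with a microsome/NADPH activating system (0.5 mg/mL final each) and are incubated 16 h at 37 C before LiveBLAzer fluorescence detection.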

[7] = p53 small molecule agonists, cell-based qHTS assay with rat liver microsomes (AID 1963578)
Outline: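 Agonist mode in p53RE-bla reporter cells, with compounds co-incubated 16 h at 37 C alongside 0.5 mg/mL rat liver microsomes and 0.5 mg/mL NADPH (final), followed by a 2 h LiveBLAzer detection step.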

[8] = p53 small molecule agonists, cell-based qHTS assay with human liver microsomes: qHTS cell viability counter screen (AID 1963579); also: nearly all actives have a fitted effect of over 45% in size
Outline: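 Metabolically activated exposure: compounds, human liver microsomes and NADPH (0.5 mg/mL final apiece) were added to p53RE-bla cells seeded 5 h earlier, left 16 h at 37 C, and then assessed for viability by CellTiter-Glo luminescence.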

[9] = p53 small molecule agonists, cell-based qHTS assay with rat liver microsomes: qHTS cell viability counter screen (AID 1963580); also: nearly all actives have a fitted effect of over 45% in size
Outline: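 HCT-116 p53RE-bla, 4,000 cells/well, 5 h pre-incubation; cpd + rat liver microsomes 0.5 mg/mL + NADPH 0.5 mg/mL (final); 16 h, 37 C; CellTiter-Glo, 30 min RT; luminescence.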

[10] = p53 small molecule agonists, cell-based qHTS assay: qHTS cell viability counter screen (AID 1963581); also: nearly all actives have a fitted effect of over 45% in size
Outline: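 Compounds are pinned onto HCT-116 p53RE-bla cells and left 16 h at 37 C. Following the reporter FRET read, ATP is quantified by CellTiter-Glo luminescence after 30 min at room temperature.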

[11] = p53 small molecule agonists, cell-based qHTS assay (AID 1963582; active = well fitted activation curve with a large enough effect in the signal ratio in the repeat runs, not every such curve was filed as active; the % refers to the signal ratio)
Outline: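 Agonist activity was scored from beta-lactamase FRET fluorescence in p53RE-bla cells treated 16 h at 37 C with compounds in DMSO, substrate incubation being 2 h at room temperature.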

[12] = target: 5-hydroxytryptamine receptor 2A (Homo sapiens) (UniProt P28223); experiment: 5-hydroxytryptamine receptor 2A (HTR2A) small molecule antagonists, cell-based qHTS assay (AID 1963586); also: nearly all actives have a fitted effect of over 45% in size; also: potency is read from the fitted curve at half-maximal effect
Sequence of 5-hydroxytryptamine receptor 2A (Homo sapiens) (P28223 whole entry, looked up): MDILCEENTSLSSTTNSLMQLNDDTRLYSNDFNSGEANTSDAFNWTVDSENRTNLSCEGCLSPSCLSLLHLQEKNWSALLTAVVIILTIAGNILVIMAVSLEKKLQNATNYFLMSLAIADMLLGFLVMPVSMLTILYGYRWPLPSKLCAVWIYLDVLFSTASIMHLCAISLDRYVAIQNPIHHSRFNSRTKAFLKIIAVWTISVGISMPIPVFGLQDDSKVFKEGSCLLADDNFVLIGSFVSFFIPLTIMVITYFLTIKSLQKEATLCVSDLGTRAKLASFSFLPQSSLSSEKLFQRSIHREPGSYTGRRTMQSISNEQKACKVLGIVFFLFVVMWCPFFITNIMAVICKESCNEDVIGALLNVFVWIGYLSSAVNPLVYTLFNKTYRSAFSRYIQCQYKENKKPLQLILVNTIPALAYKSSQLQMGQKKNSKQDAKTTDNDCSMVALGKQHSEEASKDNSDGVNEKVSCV
Outline: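 Antagonist-mode intracellular calcium assay: DOI (4 nM) added after 5 min compound pre-incubation at room temperature to dye-loaded HTR2A-CHO cells. Fluorescence followed for 3 min, sampled every second.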

[13] = target: 5-hydroxytryptamine receptor 2A (Homo sapiens) (UniProt P28223); experiment: 5-hydroxytryptamine receptor 2A (HTR2A) small molecule agonists, cell-based qHTS assay (AID 1963587); also: nearly all actives have a fitted effect of over 30% in size
Outline: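 Kinetic calcium-flux fluorescence (2 min, 1 sec intervals) after compound addition in agonist mode. HTR2A-CHO cells were cultured 18 h, then dye-loaded 1 h at 37 C.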

[14] = target: Muscarinic acetylcholine receptor M1 (Homo sapiens) (UniProt P11229); experiment: Cholinergic receptor muscarinic 1 (CHRM1) small molecule antagonists, cell-based qHTS assay (AID 1963588); also: nearly all actives have a fitted effect of over 40% in size; also: potency is read from the fitted curve at half-maximal effect
Sequence of Muscarinic acetylcholine receptor M1 (Homo sapiens) (P11229 whole entry, looked up): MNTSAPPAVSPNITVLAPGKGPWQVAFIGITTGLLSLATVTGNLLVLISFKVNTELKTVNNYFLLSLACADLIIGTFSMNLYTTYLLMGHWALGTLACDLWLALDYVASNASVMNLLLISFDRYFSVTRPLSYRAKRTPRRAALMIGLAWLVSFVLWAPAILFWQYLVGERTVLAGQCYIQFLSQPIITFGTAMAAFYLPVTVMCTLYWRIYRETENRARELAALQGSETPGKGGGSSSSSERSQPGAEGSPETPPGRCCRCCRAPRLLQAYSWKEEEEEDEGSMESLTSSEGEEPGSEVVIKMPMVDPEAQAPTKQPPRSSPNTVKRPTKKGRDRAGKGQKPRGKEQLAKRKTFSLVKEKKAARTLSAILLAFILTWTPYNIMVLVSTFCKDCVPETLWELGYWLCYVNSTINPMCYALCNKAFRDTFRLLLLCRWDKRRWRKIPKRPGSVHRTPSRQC
Outline: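 CHRM1-CHO calcium-flux assay, antagonist mode. Cells were seeded 18 h, dye-loaded 1 h at 37 C and given compound for 5 min at RT, then acetylcholine was added at 50nM. FDSS fluorescence was read 3 min; 15 concentrations, three runs.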

[15] = cAMP Responsive Elements (CRE) small molecule antagonists, cell-based qHTS assay (AID 1963591; active = well fitted inhibition curve with a large enough effect in the signal ratio in the repeat runs, not every such curve was filed as active; the % refers to the signal ratio)
Outline: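 qHTS in CRE-bla HEK 293T cells: compound in DMSO, then 0.25 uM NKH477 (final), 3 h at 37 °C/5% CO2; beta-lactamase FRET read-out after 2 h substrate incubation.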

[16] = target: D(2) dopamine receptor (Homo sapiens) (UniProt P14416); experiment: Dopamine D2 receptor (DRD2) small molecule agonists, cell-based qHTS assay (AID 1963594); also: nearly all actives have a fitted effect of over 35% in size
Sequence of D(2) dopamine receptor (Homo sapiens) (P14416 whole entry, looked up): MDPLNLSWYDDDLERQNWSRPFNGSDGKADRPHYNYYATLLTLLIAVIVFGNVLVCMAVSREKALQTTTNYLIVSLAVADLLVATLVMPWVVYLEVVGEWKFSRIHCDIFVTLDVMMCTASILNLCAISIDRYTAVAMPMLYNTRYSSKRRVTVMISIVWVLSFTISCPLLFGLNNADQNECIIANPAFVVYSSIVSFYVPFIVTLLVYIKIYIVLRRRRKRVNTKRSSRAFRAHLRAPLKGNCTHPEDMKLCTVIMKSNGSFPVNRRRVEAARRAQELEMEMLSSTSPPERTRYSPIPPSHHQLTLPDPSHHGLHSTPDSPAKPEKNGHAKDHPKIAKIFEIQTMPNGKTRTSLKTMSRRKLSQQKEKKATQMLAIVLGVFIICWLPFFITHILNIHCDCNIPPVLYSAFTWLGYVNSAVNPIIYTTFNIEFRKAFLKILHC
Outline: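 cAMP accumulation in DRD2-HEK293 cells measured by HTRF after 1 h detection; compounds added 10 min before NKH477 (200nM […]) forskolin-analogue stimulation, 30 min at room temperature, with Ro20-1724 present at 0.1 mM final.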

[17] = target: D(2) dopamine receptor (Homo sapiens) (UniProt P14416); experiment: Dopamine D2 receptor (DRD2) small molecule antagonists, cell-based qHTS assay (AID 1963595; active = well fitted inhibition curve with a large enough effect in the signal ratio in the repeat runs, with a control signal flat; the % refers to the signal ratio)
Outline: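 Antagonism was scored as restored cAMP in HEK293-DRD2 cells. These cells were stimulated with 200 nM NKH477 and 12 nM quinpirole for 30 min at room temperature, in the presence of 0.1 mM Ro20-1724.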

[18] = target: Muscarinic acetylcholine receptor M1 (Homo sapiens) (UniProt P11229); experiment: Cholinergic receptor muscarinic 1 (CHRM1) small molecule agonists, cell-based qHTS assay (AID 1963589); also: nearly all actives have a fitted effect of over 35% in size
Outline: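 Stable CHRM1-CHO cells (human receptor) were incubated 18 h, dye-loaded for 1 h at 37 C and exposed to test compounds for agonist activity, with calcium-dependent fluorescence followed kinetically.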

[19] = target: Beta-2 adrenergic receptor (Homo sapiens) (UniProt P07550); experiment: Adrenergic beta2 receptor (ADRB2) small molecule antagonists, cell-based qHTS assay (AID 1963592); also: series mostly up to about 92 µM; nearly all actives have a fitted effect of over 50% in size
Sequence of Beta-2 adrenergic receptor (Homo sapiens) (P07550 whole entry, looked up): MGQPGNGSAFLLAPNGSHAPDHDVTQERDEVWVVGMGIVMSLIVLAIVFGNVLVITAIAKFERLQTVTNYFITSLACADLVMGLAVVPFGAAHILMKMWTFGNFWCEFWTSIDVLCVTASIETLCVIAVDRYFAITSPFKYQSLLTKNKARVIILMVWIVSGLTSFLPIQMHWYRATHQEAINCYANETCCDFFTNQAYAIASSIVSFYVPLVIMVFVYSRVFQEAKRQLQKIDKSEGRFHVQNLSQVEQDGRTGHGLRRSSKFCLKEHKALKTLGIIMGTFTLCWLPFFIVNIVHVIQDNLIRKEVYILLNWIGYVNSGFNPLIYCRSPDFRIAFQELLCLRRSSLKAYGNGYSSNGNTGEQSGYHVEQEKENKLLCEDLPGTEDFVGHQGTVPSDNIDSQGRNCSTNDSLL
Outline: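 Cells (CHO, stable ADRB2 overexpression) incubated 18-20hr at 37C; compounds added from DMSO; agonist mix (1nM isoproterenol, 100uM IBMX, 25uM Ro-20-1724) added; 0.5hr RT; d2-cAMP and anti-cAMP-cryptate added; 1hr RT; 665/615 nm read.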

[20] = cAMP Responsive Elements (CRE) small molecule agonists, cell-based qHTS assay (AID 1963590)
Outline: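 FRET-based beta-lactamase readout (LiveBLAzer B/G, 2 h RT) quantified CRE activation in HEK 293T CRE-bla cells after 3 h treatment with DMSO-dissolved compounds.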

| Structure (SMILES) | Potency [1] | Potency [2] | Potency [3] | Potency [4] | Potency [5] | Potency [6] | Potency [7] | Potency [8] | Potency [9] | Potency [10] | Potency [11] | Potency [12] | Potency [13] | Potency [14] | Potency [15] | Potency [16] | Potency [17] | Potency [18] | Potency [19] | Potency [20] |
| --- | --- | --- | --- | --- | --- | --- | --- | --- | --- | --- | --- | --- | --- | --- | --- | --- | --- | --- | --- | --- |
| Cc1ccc(N)cc1N | inactive | 26.6 µM (active) and 30.6 µM (active) | inactive | inactive | inactive | inactive | inactive | inactive | inactive | inactive | inactive | inactive | inactive | inactive | inactive | inactive | inactive |  |  |  |
| Nc1c(Br)cc([N+](=O)[O-])cc1[N+](=O)[O-] | inactive | inactive | inactive | inactive | inactive | inactive | inactive | inactive | inactive | inactive | inactive | inactive | inactive | inactive | inactive | inactive | inactive | inactive | inactive |  |
| Brc1ccc(Oc2ccccc2)cc1 | inactive | 35.2 µM (active) and inactive | inactive | inactive | inactive | inactive | inactive | inactive | inactive | inactive | inactive | inactive | inactive | inactive | inactive | inactive | inactive | inactive | inactive |  |
| OC(Cc1ccccc1Cl)(Cn1cncn1)C1(Cl)CC1 (configuration not stated) | inactive | inactive | inactive | inactive | inactive | inactive | inactive | inactive | inactive | inactive | inactive | inactive | inactive | inactive |  | inactive | inactive |  | inactive | inactive |
| O=C(O)COc1ccccc1 | inactive | inactive | inactive | inactive | inactive | inactive | inactive | inactive | inactive | inactive | inactive | inactive | inactive | inactive | inactive | inactive | inactive |  | inactive | inactive |
| Cc1cc(Cl)ccc1OCC(=O)O | inactive | inactive | inactive | inactive | inactive | inactive | inactive | inactive | inactive | inactive | inactive | inactive | inactive | inactive |  | inactive | inactive | inactive | inactive |  |
| Oc1cc(Cl)ccc1Cl | inactive | inactive | inactive | inactive | inactive | inactive | inactive | inactive | inactive | inactive | inactive | inactive | inactive | inactive |  | inactive | inactive | inactive | inactive |  |
| CC1(C)C(=O)NC(=O)NC1=O | inactive | inactive | inactive | inactive | inactive | inactive | inactive | inactive | inactive | inactive | inactive | inactive | inactive | inactive |  | inactive | inactive |  | inactive | inactive |
| CCOP(=O)(OCC)OCC | inactive | inactive | inactive | inactive | inactive | inactive | inactive | inactive | inactive | inactive | inactive | inactive | inactive | inactive | inactive | inactive | inactive | inactive |  |  |
| CCC(=O)C(CC(C)N(C)C)(c1ccccc1)c1ccccc1 (configuration not stated) | inactive | inactive | inactive | inactive | inactive | inactive | inactive | inactive | inactive | inactive | inactive | inactive | inactive | inactive and 10.1 µM (active) |  | inactive | inactive | inactive | inactive |  |
| COc1ccc(O)c(C(C)(C)C)c1 | inactive | 68.7 µM (active) | inactive | inactive | inactive | inactive | inactive | inactive | inactive | inactive | inactive | 23.7 µM (active) and inactive | inactive | inactive |  | inactive | inactive | inactive | inactive |  |
| Cc1cc(N=Nc2ccccc2C)ccc1N | 54.5 µM (active) and inactive | inactive | inactive | inactive | inactive | inactive | inactive | inactive | inactive | inactive | inactive | inactive | inactive | inactive |  | inactive | inactive | inactive | inactive |  |
| C=CCOC(Cn1ccnc1)c1ccc(Cl)cc1Cl (configuration not stated) | 43.3 µM (active) and 18.8 µM (active) | 15.4 µM (active) and 24.3 µM (active) and 8.41 µM (active) | inactive | inactive | inactive | inactive | inactive | inactive | inactive | inactive | inactive |  |  | 5.96 µM (active) and 18.8 µM (active) | inactive |  | inactive | inactive | inactive | inactive |
| CCN(N=O)C(N)=O | inactive | inactive | inactive | inactive | inactive | inactive | inactive | inactive | inactive | inactive |  | inactive | inactive | inactive | inactive | inactive |  | inactive | inactive | inactive |
| O=P1(N(CCCl)CCCl)NCCCO1 (configuration not stated) | inactive | inactive | inactive | inactive | inactive | inactive | inactive | inactive | inactive | inactive | inactive |  |  |  | inactive | inactive |  |  |  | inactive |
